Source: PubChem
A selection: hits, their analogues and other compounds. The true share with any hit is near 2.4%.
Pol eta inh-1 = DNA polymerase eta (human) inhibition. Q9Y253. recombinant Pol eta, fluorescent DNA replication assay. Potency, µM (series often up to 114 µM), for inactives: top-dose activity change, negative = inhibition, actives largely listed as inhibitors. hit rate 1.2% among 390,000. AID 588591; also: % is scaled to controls: 0 for no effect and ±100 for the full control effect
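Fluorescent replication assay: 50 nM final substrate added after a 15 min room-temperature compound preincubation with 10 nM enzyme. Signal taken at 0 min and again at 10 min.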
FEN1 inh = blocks human flap endonuclease 1 | Potency, µM (doses to about 114 µM), inactives show top-dose activity change, negative = inhibition, hits mostly inhibitors | AID 588795 | Recombinant FEN1 flap cleavage, fluorescence, 15 min | hit rate 0.35% among 390,000 | P39748; also: % is scaled to controls: 0 for no effect and ±100 for the full control effect; nearly all actives have a fitted effect of over 65% in size
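Compounds are tested as a concentration series against 10 nM FEN1; after a 15 min room-temperature preincubation, 50 nM substrate starts cleavage, with plate reads at 0 and 15 min. Normalized responses are fitted by a Hill equation.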
Pol kappa inh-1 = DNA polymerase kappa (human) inhibition | Potency, µM (titrated, usually from 107 µM), without a hit: top-dose activity, negative = inhibition, usual class: inhibitors | purified Pol kappa, fluorescent DNA synthesis assay, 10 min | hit rate 0.53% among 400,000 | AID 588579 | Q9UBT6; also: % is scaled to controls: 0 for no effect and ±100 for the full control effect
Target sequence (Q9UBT6 whole entry, looked up): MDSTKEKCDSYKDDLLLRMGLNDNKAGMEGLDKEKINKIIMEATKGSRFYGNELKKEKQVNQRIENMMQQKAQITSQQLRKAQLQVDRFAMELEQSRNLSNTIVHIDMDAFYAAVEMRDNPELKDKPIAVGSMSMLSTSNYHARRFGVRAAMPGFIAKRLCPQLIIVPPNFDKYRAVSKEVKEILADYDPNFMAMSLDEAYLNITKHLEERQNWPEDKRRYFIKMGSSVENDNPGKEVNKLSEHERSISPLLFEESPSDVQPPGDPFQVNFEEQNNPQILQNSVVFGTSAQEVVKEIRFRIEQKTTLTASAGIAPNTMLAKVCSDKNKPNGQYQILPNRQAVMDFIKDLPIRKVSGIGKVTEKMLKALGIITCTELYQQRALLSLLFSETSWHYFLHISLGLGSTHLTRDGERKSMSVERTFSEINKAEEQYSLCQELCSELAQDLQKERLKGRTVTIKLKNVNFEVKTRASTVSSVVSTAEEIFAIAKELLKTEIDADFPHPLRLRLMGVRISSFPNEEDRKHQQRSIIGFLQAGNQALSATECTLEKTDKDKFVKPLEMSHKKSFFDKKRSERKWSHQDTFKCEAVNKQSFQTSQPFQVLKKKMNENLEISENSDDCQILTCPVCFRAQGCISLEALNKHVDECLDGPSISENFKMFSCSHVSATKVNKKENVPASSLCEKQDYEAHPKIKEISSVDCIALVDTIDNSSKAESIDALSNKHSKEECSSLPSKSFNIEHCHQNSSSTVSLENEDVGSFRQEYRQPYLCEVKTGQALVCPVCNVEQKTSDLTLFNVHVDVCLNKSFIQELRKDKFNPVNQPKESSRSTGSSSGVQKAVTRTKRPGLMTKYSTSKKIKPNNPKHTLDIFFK
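Kinetic fluorescence screen: compound preincubated 15 min RT with 10 nM enzyme; 50 nM substrate (final) initiates; reads at 0/10 min.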
WRN helicase inh = inhibitors of human WRN helicase | AID 651768 | WRN helicase unwinding, fluorescent forked duplex, kinetic | hit rate 0.46% among 360,000 | Potency, µM (series often up to 114 µM), inactives show at the top dose activity change, negative = inhibition, hits mostly inhibitors | Q14191; also: % is scaled to controls: 0 for no effect and ±100 for the full control effect; nearly all actives have a fitted effect of over 55% in size
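WRN at 20 nM final preincubated with compound 15 min at room temperature; reaction started with 100 nM fluorophore/quencher forked duplex oligonucleotide and 2 mM ATP final. Unwinding followed kinetically by red fluorescence (ex 525, em 598 nm).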
POLI inh = inhibitors of human DNA polymerase iota. Q9UNA4. Pol iota fluorescent replication assay, 10 min. Potency, µM (doses to about 115 µM), without a hit: top-dose activity, negative = inhibition, hits mostly inhibitors. hit rate 1% among 390,000. AID 588590
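Pol iota at 10 nM preincubated 15 min with compounds at room temperature; reaction started with fluorescent substrate, 50 nM final. Fluorescence read kinetically at 0 and 10 min; buffer-only wells as negative control.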
Pol beta inh = inhibitors of human DNA polymerase beta; Pol beta primer extension/strand displacement, fluorescence kinetic; hit rate 1.3% among 340,000; P06746; AID 485314; Potency, µM (highest dose often 114 µM), inactives show at the top dose activity change, negative = inhibition, most hits filed as inhibitors; also: % is scaled to controls: 0 for no effect and ±100 for the full control effect
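Pol beta (10 nM) was preincubated with compound for 15 min at room temperature. The reaction was then started with 50 nM substrate and read immediately and after a further 10 min at room temperature.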
Pol kappa inh-2 = Pol kappa (human) inhibition, cherry-pick confirmation. shares compounds with Pol eta inh-1. purified Pol-kappa, fluorescent strand-displacement substrate. Potency, µM, hits mostly inhibitors. hit rate 76% among 920. AID 720501
Pol eta inh-2 = confirmation of human DNA polymerase eta inhibitors; Potency, µM, actives largely listed as inhibitors; AID 720502; hit rate 64% among 2,600; shares compounds with Pol eta inh-1; Pol eta primer extension, TAMRA/BHQ fluorescence, 10 min
Active calls of the source: *; ? = inconclusive; / = no result shown; [ ] = dose if it differs, or a comment. Calls follow the shape of the dose curve; as a rule, active = well fitted curve in the direction sought with a large enough effect; inconclusive = small, poorly fitted or top-dose-only effect, or another doubt; inactive = no such curve, though single readings can be large; an effect the other way counts as inactive or inconclusive. Potency is read from the fitted curve at half-maximal effect.

SMILES | Pol eta inh-1 | FEN1 inh | Pol kappa inh-1 | WRN helicase inh | POLI inh | Pol beta inh | Pol eta inh-2 | others
CCn1c(NCc2ccc(N(C)C)cc2)nc2ccccc21 | 0% | 2% | -11% | -8% | 19% | -15% | /
O=C(Oc1cccc([N+](=O)[O-])c1)c1ccc2c(=O)n3c(nc2c1)CCC3 | 28µM* | 0% | ? | -10%[11.6 µM] | 40µM* | / | 76*
COc1ccc(C2CC(c3ccccc3)Oc3cc(OC)ccc32)cc1 (stereo unspecified) | / | ? | -10% | / | ? | / | /
CCOc1ccc2[nH]c(C(=O)N/N=C/c3ccc(OC)cc3)cc2c1 | -9% | -12% | -1% | 2% | -8% | 15% | /
O=C1Nc2c(Cl)cc(Cl)cc2C1=O | ? | -22% | ? | -5%[11.6 µM] | ? | / | ?
Cc1nnc(SCC2=C(C(=O)O)N3C(=O)C(NC(=O)Cn4ncc(Cl)c4C)C3SC2)s1 (stereo unspecified) | 18µM* | -16% | ? | -12%[11.6 µM] | ? | 32µM* | 27*
O=C(O)CCCC(=O)Nc1ccc(N2CCCC2)cc1 | 13µM* | -8% | 35µM* | -8%[57.1 µM] | ? | -2% | 48*
O=C(N/N=C/c1ccncc1)c1ccc(NC(=O)c2ccc(Cl)cc2)cc1 | -20% | -3% | -3% | -14% | -28% | -34% | /
Cc1nc2ccccc2c(=O)n1Cc1ccco1 | -17% | 2% | 3% | -3% | 31% | 89% | /
O=[n+]1c2c(n([O-])c3cc(F)ccc31)CCCC2 | -8% | -1% | 3% | -1% | 50% | 33% | /
COc1cc(/C=C/c2nc(C#N)c(N3CCCCCC3)o2)cc(OC)c1OC | -17% | -7% | -3% | / | -12% | -13% | /
CCN(CC)C(=O)C1=C(C)NC(=O)NC1c1ccccc1F (stereo unspecified) | / | / | / | / | / | -16% | /
Nc1c(C(=O)NCc2ccco2)sc2nc3c(cc12)C(=O)CCC3 | 32µM* | ? | ? | ? | ? | 32µM* | 54*
Nc1nc(=S)c2ncn([C@@H]3O[C@H](CO)[C@@H](O)[C@H]3O)c2[nH]1 | -3% | -4% | 8% | 7% | -4% | / | /
Cc1nc([N+](=O)[O-])cn1CC(O)c1ccc2c(c1)OCO2 (stereo unspecified) | / | -8% | -18% | / | ? | / | /
CC[C@H](C)[C@H](NC(=O)[C@H](CO)NC(=O)[C@H](C)NC(=O)[C@H](C)NC(=O)[C@H](CCC(N)=O)NC(=O)[C@H](CCCCN)NC(=O)[C@H](CCCN=C(N)N)NC(=O)[C@@H](N)CS)C(=O)N[C@@H](CCCCN)C(=O)N[C@H](C(=O)N[C@@H](C)C(=O)N[C@H](C(=O)N[C@@H](CO)C(=O)O)C(C)C)C(C)C | / | / | 10%[60.1 µM] | / | / | / | /
O=C(CCS(=O)(=O)c1ccc(Br)cc1)Nc1ccc(Cl)c(C(F)(F)F)c1 | ? | -8% | -25% | / | 23% | 4% | ? | Pol kappa inh-2=19*
Cc1ccc(CNC(=O)C2CCN(C(=O)c3cnn(-c4ccccc4)c3-n3cccc3)CC2)cc1 | / | -17% | -4% | / | 3% | 23% | /
O=C(NC12CC3CC(CC(C3)C1)C2)c1ccc(=O)oc1 | -3% | -5% | -6% | 5% | 18% | 9% | /
CC(=O)Nc1sc2c(c1-c1nc3ccccc3s1)CNC2 | / | / | / | / | / | / | ?
COc1ccc(/C=C/C(=O)NCC(=O)N=Nc2c(O)[nH]c3ccc([N+](=O)[O-])cc23)cc1 | 35µM* | ? | -6% | -11%[11.6 µM] | 34% | 50µM* | / | Pol kappa inh-2=84*
Cc1cc(C(F)(F)F)nc(SCc2ccc(C(=O)O)o2)n1 | 8.9µM* | -3% | -32% | -10%[11.6 µM] | 22µM* | 40µM* | ?
CCN(CCN(C)Cl)/[N+]([O-])=N/Oc1ccc([N+](=O)[O-])cc1[N+](=O)[O-] | / | 12% | 11% | / | ? | / | /
NC(=O)COC(=O)c1ccc(S(=O)(=O)NCc2ccco2)cc1 | 35µM* | 2% | ? | -28% | 14µM* | ? | ?
O=C(/C=C/c1ccc(-c2ccccc2[N+](=O)[O-])o1)c1ccco1 | 40µM* | -14% | ? | ? | ? | ? | 76*
SMILES | Pol eta inh-1 | FEN1 inh | Pol kappa inh-1 | WRN helicase inh | POLI inh | Pol beta inh | Pol eta inh-2 | others
Nc1ccc(/C=C/c2ccnc3ccccc23)c(N)c1 | / | ? | 9% | / | 46% | / | /
Cc1cc(C)cc(-n2cccc2/C=C2/C(=N)N3C(=NC2=O)SN=C3S(C)(=O)=O)c1 | 40µM* | -6% | -10% | -11%[11.6 µM] | ? | 45µM* | ?
Cc1ccc(NC(=O)c2cccc(C(=O)Nc3ccc(C)cc3C(=O)O)c2)c(C(=O)O)c1 | ? | ? | -37% | -13%[11.6 µM] | -20% | -12% | ? | Pol kappa inh-2=15*
C=CCN(CC=C)CC(=O)Nn1c(C)ccc1C | 20µM* | 9% | ? | ? | ? | / | ?
CC1=C(C#N)C(=O)NC(=O)/C1=C\c1ccc(-c2ccc(C)cc2[N+](=O)[O-])o1 | 50µM* | -6% | -13% | ? | ? | 32µM* | ?
COc1ccc(-c2cc(C(=O)Nc3cnn(Cc4ccc(F)cc4)c3)no2)cc1OC | -11% | -1% | -24% | / | 7% | -27% | /
OC(CBr)C[n+]1cc(Br)cc2ccccc21 (stereo unspecified) | / | -13% | -20% | / | 9% | / | /
O=C(/C=C\c1ccco1)Nc1nc(-c2ccc3ccccc3c2)cs1 | -9% | -8% | -15% | ? | -2% | 12%[57.1 µM] | /
Cc1cc(Cl)ccc1NS(=O)(=O)c1cc2[nH]c(=O)c(=O)[nH]c2cc1C | -8% | -18% | -9% | / | 16% | 39% | /
Cc1cc(O)c2c(C)c(CC(=O)NCc3ccccc3Cl)c(=O)oc2c1 | -15% | 23% | 2% | / | 29% | -1% | /
O=C1CC(c2ccc(O)c(O)c2)Oc2cc(O)cc(O)c21 (stereo unspecified) | 22µM* | ? | 16µM* | ? | 50µM* | ? | 76*
Cc1cc2oc(C(=O)Nc3sc4c(c3C(=O)NCc3ccco3)CCC4)cc(=O)c2cc1C | 50µM* | -17% | ? | / | ? | ? | ? | Pol kappa inh-2=?
Cc1c(C#N)c(O)[nH]c(=O)c1N=Nc1ccc(S(N)(=O)=O)cc1 | 25µM* | -26% | -41% | ? | ? | 7% | 85* | Pol kappa inh-2=?
